Shown are actives, neighbours in structure and some others; about 1.7% of the full set was active somewhere.
GSTO1 counter – counter-screen for RBBP9 inhibitors: inhibitors of human GSTO1; recombinant GSTO1, activity-based probe fluorescence polarization; hit rate 1.1% among 300,000; AID 1974; P78417; inhibition, % at 5.96 µM;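 active means inhibition above the campaign mean inhibition plus 3 SD, cut at about 35% in these data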;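 further: 0% = GSTO1-1 with DMSO and 100% = wells lacking GSTO1-1 enzyme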
EBNA-1 inhibitor – blocks EBNA-1 binding to DNA. EBNA-1 DNA binding, fluorescence polarization. inhibition, % at 14.8 µM. AID 1950. hit rate 0.34% among 300,000; in the data active means inhibition above about 28%
LYPLA1 counter – blocks human lysophospholipase 1, a PME1 counter-screen. O75608. recombinant LYPLA1, FP-Rh probe fluorescence polarization. inhibition, % at 5.9 µM. hit rate 0.16% among 320,000. AID 2174;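 active means inhibition above the mean of all tested compounds plus 3 SD, set per campaign, cut at about 14% in these data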;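 further: inhibitors block serine hydrolase probe labeling of LYPLA1 so polarization falls; 0% = enzyme with DMSO and 100% = wells lacking LYPLA1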
ZTA DNA inh – counter-screen for EBNA-1 inhibitors: inhibitors of Epstein-Barr virus ZTA; ZTA-DNA binding, fluorescence polarization; hit rate 0.15% among 320,000; inhibition, % at 11 µM; P03206; AID 2234; in the data active means inhibition above about 33%
Target sequence (P03206 whole entry, looked up): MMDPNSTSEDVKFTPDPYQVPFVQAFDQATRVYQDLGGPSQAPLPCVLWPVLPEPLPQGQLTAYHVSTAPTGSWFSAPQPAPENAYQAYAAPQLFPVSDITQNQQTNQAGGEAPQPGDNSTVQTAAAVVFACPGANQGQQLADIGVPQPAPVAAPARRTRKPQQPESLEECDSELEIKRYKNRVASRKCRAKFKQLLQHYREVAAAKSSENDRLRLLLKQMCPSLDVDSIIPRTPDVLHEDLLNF
PAD4 inh – PAD4 (human) enzyme inhibition; Q9UM07; recombinant PAD4, RCA probe fluorescence polarization; inhibition, % at 6.36 µM; hit rate 0.41% among 330,000; AID 485272;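 active means percent inhibition above a cutoff equal to the mean of all tested compounds plus 3 SD, cut at about 15% in these data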;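 further: 0% = PAD4 with RCA probe and DMSO and 100% = probe without PAD4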
LYPLA2 inh – LYPLA2 (human) inhibition in PME1 counter-screen; AID 2177; hit rate 0.38% among 320,000; O95372; inhibition, % at 5.9 µM; recombinant LYPLA2, FP-Rh probe fluorescence polarization;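 active means inhibition above the screen-wide mean plus 3 SD, limit set per campaign, cut at about 26% in these data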;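 further: 0% = LYPLA2 with DMSO and 100% = wells lacking LYPLA2 enzyme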
Target sequence (O95372 whole entry, looked up): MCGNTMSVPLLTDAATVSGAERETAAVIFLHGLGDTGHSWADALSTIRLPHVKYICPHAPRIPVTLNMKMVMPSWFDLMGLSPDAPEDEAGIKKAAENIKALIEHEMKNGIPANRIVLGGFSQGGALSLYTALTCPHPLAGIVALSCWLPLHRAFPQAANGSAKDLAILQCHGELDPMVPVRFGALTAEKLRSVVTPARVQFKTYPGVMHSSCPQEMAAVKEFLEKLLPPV
LYPLA2 conf – LYPLA2 (human) inhibition, confirmation counter-screen; hit rate 72% among 1,100; inhibition, % at 5.9 µM; shares compounds with LYPLA2 inh; AID 2232; recombinant LYPLA2, FP-Rh probe fluorescence polarization;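 active means mean inhibition across replicates above the hit cutoff set in the primary screen, cut at about 26% in these data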;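 further: blocked labeling of the enzyme by serine hydrolase FP-Rh probe lowers polarization; 0% = enzyme with DMSO and 100% = wells lacking LYPLA2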
LYPLA2 gel ABPP – blocks human acyl-protein thioesterase 2 in gel ABPP | rhLYPLA2 in mouse brain proteome, gel ABPP FP-Rh | hit rate 30% among 150 | inhibition, % at 20 µM | shares compounds with LYPLA2 inh;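 active means inhibition of LYPLA2 enzyme probe labeling above about 50%, limit read from the data; inactive means inhibition below that limit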;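 further: loss of FP-Rh probe labeling of the LYPLA2 gel band measured as band density; 0% = DMSO only control band and 100% = blank gel background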
Numbers without * were called inactive.

Screening C#CCn1c(=NC(=O)CSC(C)=O)sc2cc(F)ccc21 returned GSTO1 counter 0, EBNA-1 inhibitor 2, LYPLA1 counter 1, ZTA DNA inh 26, PAD4 inh -2 and LYPLA2 inh 7.
O=[N+]([O-])c1ccc2nc(NS(=O)(=O)c3ccc(F)cc3)sc2c1 was read as GSTO1 counter -1, EBNA-1 inhibitor 4, LYPLA1 counter -2, ZTA DNA inh 5, PAD4 inh 0 and LYPLA2 inh -2.
`Cc1ccc(F)cc1CNC(=O)c1cc(COc2ccc3ncccc3c2)on1` gave GSTO1 counter -9, EBNA-1 inhibitor -4, LYPLA1 counter 2, ZTA DNA inh 3, PAD4 inh -3, LYPLA2 inh 46*, LYPLA2 conf 54* and LYPLA2 gel ABPP 31.
For COc1cc(/C=N/NC(=O)/C(=C\c2ccc([N+](=O)[O-])cc2)NC(=O)c2ccccc2)cc(OC)c1O the results were GSTO1 counter 18, EBNA-1 inhibitor -10, LYPLA1 counter -2, ZTA DNA inh 6, PAD4 inh -2, LYPLA2 inh 39* and LYPLA2 conf 42*.
`CCCCCOc1ccc(/C=C/c2c([N+](=O)[O-])c(=O)n(C)c(=O)n2C)cc1` gave GSTO1 counter 4, EBNA-1 inhibitor -2, LYPLA1 counter 1, ZTA DNA inh -1, PAD4 inh 4, LYPLA2 inh 69*, LYPLA2 conf 53* and LYPLA2 gel ABPP 36.
For Nc1nonc1-n1nnc(C(=O)N/N=C/c2ccc(Br)cc2)c1CSC1=NCCS1 the results were GSTO1 counter -9, EBNA-1 inhibitor 1, LYPLA1 counter -30, ZTA DNA inh -16, PAD4 inh 10 and LYPLA2 inh -56.
Cc1ccccc1OCC(O)CN1CCN(CCN2C(=O)c3cccc4cccc(c34)C2=O)CC1 (stereo not drawn) was read as GSTO1 counter -7, EBNA-1 inhibitor -13, LYPLA1 counter -3, ZTA DNA inh -19, PAD4 inh -3, LYPLA2 inh 39* and LYPLA2 conf 48*.
`Cc1ncc([N+](=O)[O-])n1CC(=O)Nc1ccc(F)c(Cl)c1` gave GSTO1 counter -5, EBNA-1 inhibitor -13, LYPLA1 counter 5, ZTA DNA inh -10, PAD4 inh -4, LYPLA2 inh 34*, LYPLA2 conf 61* and LYPLA2 gel ABPP 49.
O=C(CN1CCN(C(=O)CNC(=O)c2ccc(N3CCCC3=O)cc2)CC1)Nc1ccccc1Cl was read as LYPLA1 counter 3, ZTA DNA inh -22, PAD4 inh 1, LYPLA2 inh 50* and LYPLA2 conf 46*.
For CCOc1ccc(NC(=O)Cc2ccc(S(=O)(=O)N3CCCCC3)cc2)cc1OCC the results were PAD4 inh -2.
Screening CCN1C(=O)S/C(=C/c2ccc(Oc3ccc([N+](=O)[O-])cn3)c(OC)c2)C1=O returned GSTO1 counter 1, EBNA-1 inhibitor -13, LYPLA1 counter 4, ZTA DNA inh -8, PAD4 inh -5, LYPLA2 inh 32* and LYPLA2 conf 41*.
For Cc1ccc(CC(=O)N2CCN(S(=O)(=O)c3ccccc3)CC2)cc1C the results were GSTO1 counter -8, EBNA-1 inhibitor -9, LYPLA1 counter -4, ZTA DNA inh 4, PAD4 inh 2 and LYPLA2 inh -3.
O=C(O)c1ccc(Cl)c(S(=O)(=O)Nc2ccc(OCc3ccccc3)cc2)c1 was read as GSTO1 counter 17, EBNA-1 inhibitor 6, LYPLA1 counter -5, ZTA DNA inh -2, PAD4 inh -1 and LYPLA2 inh -12.
`O=C(N/N=C\c1ccc(CNS(=O)(=O)c2ccccc2)o1)C(=O)Nc1ccc(F)cc1` gave GSTO1 counter 2, EBNA-1 inhibitor 1, LYPLA1 counter -5, ZTA DNA inh 1, PAD4 inh 1 and LYPLA2 inh -9.
Screening O=C(NCc1ccc2c(c1)OCO2)C1CCC(CNS(=O)(=O)c2cccc3nsnc23)CC1 (stereo not drawn) returned GSTO1 counter 2, EBNA-1 inhibitor -1, LYPLA1 counter 0, ZTA DNA inh 3, PAD4 inh -4, LYPLA2 inh 34* and LYPLA2 conf 38*.
For O=C(CN1CCN(Cc2ccc(Cl)cc2)CC1)N1CCc2ccccc21 the results were GSTO1 counter 4, EBNA-1 inhibitor -2, LYPLA1 counter 3, ZTA DNA inh 11, PAD4 inh -1 and LYPLA2 inh 9.
`O=C(NC1CCCc2ccccc21)C12CC3CC(CC(O)(C3)C1)C2` (stereo not drawn) gave GSTO1 counter 2, EBNA-1 inhibitor 7, LYPLA1 counter -3, ZTA DNA inh -13, PAD4 inh -7 and LYPLA2 inh 9.
Screening CSCCC1NC(=O)N(CC(=O)N2N=C(c3ccc(Cl)cc3)CC2c2ccco2)C1=O (stereo not drawn) returned GSTO1 counter 6, EBNA-1 inhibitor -4, LYPLA1 counter 0, ZTA DNA inh 2, PAD4 inh -3, LYPLA2 inh 41* and LYPLA2 conf 37*.
`CCCc1cc(=O)n2nc(N3CCC(C(=O)N4CCN(c5ccc(OC)cc5)CC4)CC3)sc2n1` gave GSTO1 counter 1, EBNA-1 inhibitor 3, LYPLA1 counter -7, ZTA DNA inh -14, PAD4 inh -1, LYPLA2 inh 51* and LYPLA2 conf 49*.
For COc1ccc(N2CCN(C(=O)CSc3ccc([N+](=O)[O-])cc3)CC2)cc1 the results were GSTO1 counter 0, EBNA-1 inhibitor -15, LYPLA1 counter 2, ZTA DNA inh -3, PAD4 inh -13, LYPLA2 inh 54* and LYPLA2 conf 49*.
`Nc1ccccc1C(=O)NCCCN1CCN(c2cccc(Cl)c2)CC1` gave GSTO1 counter 6, EBNA-1 inhibitor 2, LYPLA1 counter 9, ZTA DNA inh 4, PAD4 inh -1, LYPLA2 inh 30* and LYPLA2 conf 40*.
Screening Cc1ccc(N=C2NC(=O)CC(C(=O)Nc3ccc4c(c3)OCO4)S2)cc1 (stereo not drawn) returned GSTO1 counter 2, EBNA-1 inhibitor -8, LYPLA1 counter 3, ZTA DNA inh 3, PAD4 inh 0, LYPLA2 inh 28* and LYPLA2 conf 13.
CC(=O)NNC(=S)Nc1cccc(F)c1 was read as GSTO1 counter 6, EBNA-1 inhibitor 6, LYPLA1 counter -3, ZTA DNA inh -4, PAD4 inh 4 and LYPLA2 inh -3.
Screening O=C(CCC(=O)N1CCN(c2ccc(C(F)(F)F)cn2)CC1)c1cccs1 returned LYPLA1 counter 4, ZTA DNA inh -4, PAD4 inh 0, LYPLA2 inh 32* and LYPLA2 conf 25.
